Measured values taken from PubChem BioAssay AID504832 (National Center for Advancing Translational Sciences (NCATS), 2011).
The whole screen tested about 310,000 compounds, of which about 18,000 (5.8%) were called active. Another 22% or so got no clear call; they are omitted. This is one part of a sample in which actives are shown more often than they occur. Unmarked numbers belong to inactive results. Calls come from the whole dose curve; as a rule, active = well fitted inhibition curve with a large enough effect; inconclusive = small, poorly fitted or top-dose-only effect, or another doubt; inactive = no such curve, though single readings can be large or run the other way.

Experiment: Primary qHTS for delayed death inhibitors of the malarial parasite plastid, 48 hour incubation
Details: P. falciparum luciferase growth in erythrocytes; series mostly up to 28.7 µM; activity change, negative = inhibition: at the top concentration
In short: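 Luminescence readout; reporter = integrated firefly luciferase in P. falciparum. RBC culture at 2% hematocrit, 0.1% parasitemia final, 37 C/5% CO2; decreased signal taken as growth inhibition.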
% is set by controls: 0 for no effect and ±100 for the full control effect; potency is the fitted concentration of half-maximal effect.

Row | Compound | activity change, negative = inhibition | Potency
1 | O=C(O)c1ccccc1-c1ccccc1C(=O)NCc1cccnc1 | 4.09% | –
2 | COc1ccc2nc(N3CCN(C(=O)c4ccc([N+](=O)[O-])o4)CC3)sc2c1 | – | 1.31 µM (active)
3 | COc1ccc(Cl)cc1NC(=O)CCN1CCOCC1 | -10.9% | –
4 | Cc1cccc(COc2ccccc2/C=N/Nc2ccc([N+](=O)[O-])cc2)c1 | -89.6% | –
5 | O=C(N/N=C/c1ccoc1)c1ccc(Cl)cc1Cl | 5.69% | –
6 | COc1ccc(S(=O)(=O)NCC(c2ccco2)N2CCOCC2)cc1 (stereo unspecified) | -6.97% | –
7 | CCOC(=O)N1CCN(Cc2nc3cc(NC(C)=O)ccc3n2C)CC1 | 19.6% | –
8 | COc1cccc(C(=O)N2CCC(n3nccc3NC(=O)C3CCOC3)CC2)c1 (stereo unspecified) | 1.74% | –
9 | Cc1ccc2nc(N3C(=O)C(O)=C(C(=O)c4ccco4)C3c3cccc(O)c3)sc2c1 (stereo unspecified) | 93% | –
10 | S=C(NCCc1ccccc1)Nc1ccccc1 | 16.9% | –
11 | O=C(NNC(=O)c1csc(-c2cccnc2)n1)Nc1ccc(Cl)cc1 | – | 8.28 µM (active)
12 | Cc1ccc(F)cc1NC(=O)Cc1nn(C)c(=O)c2ccccc12 | -15.9% | –
13 | Cc1ccc(S(=O)(=O)N2CCCCC2)cc1C(=O)N1CCN(CCO)CC1 | 0.383% | –
14 | O=C(COc1ccc2ccc(=O)oc2c1)NCC(O)c1ccccc1 (stereo unspecified) | 18.9% | –
15 | COc1cccc(C(=O)N2CCCC(CCC(=O)NCc3ccc(F)c(F)c3)C2)c1 (stereo unspecified) | -0.317% | –
16 | CCCn1nnnc1NCc1ccc(OC)cc1 | 54.3% | –
17 | CCS(=O)(=O)C1=NSC2=NC(=O)/C(=C\c3ccc(OS(=O)(=O)c4ccccc4)cc3)C(=N)N21 | -13.3% | –
18 | Cc1noc(C)c1CSCC(=O)Nc1ccc(Br)cc1Cl | 14.8% | –
19 | CCOc1ccc(CC(=O)NC2CCN(Cc3ccccc3)CC2)cc1 | 1.1% | –
20 | Nc1ccn(C2CC(O)C(CO)O2)c(=O)n1 (stereo unspecified) | 24.6% | –
21 | N/C(=N\OC(=O)/C=C/c1ccccc1)c1ccc(Br)cc1 | 4.81% | –
22 | O=C(CN(C(=O)CCC(=O)Nc1nccs1)c1ccc(F)cc1)NCc1ccc2c(c1)OCO2 | -25.3% | –
23 | CCOc1ccc(S(=O)(=O)Nc2cccc(C(=O)NCC3(N4CCCCC4)CCCCC3)c2)cc1 | – | 14.7 µM (active)
24 | O=C(NCCN1CCOCC1)c1ccc(/C=C2\Sc3ccccc3N(Cc3ccc(F)cc3)C2=O)cc1 | – | 11.7 µM (active)
25 | Cc1cc(NC(=O)c2cnn3cccnc23)n(-c2ccccc2)n1 | -9.66% | –
26 | Cc1ccc2nc(Nc3ccccc3O)nc(-c3ccccc3)c2c1 | – | 13.1 µM (active)

Row | Compound | activity change, negative = inhibition | Potency
27 | COc1ccccc1CC(=O)NCCc1c[nH]c2ccccc12 | -28% | –
28 | CC(C)Oc1ccc(C(CC(=O)N2CCOCC2)C(C)C)cc1 (stereo unspecified) | -14.2% | –
29 | O=C(CSc1ccc(-c2ccco2)nn1)Nc1cccc(F)c1 | 20% | –
30 | O=C(Cc1ccc2c(c1)CCCC2)Nc1ccccc1Cl | – | 11.7 µM (active)
31 | COc1cc(NC(=O)C2CC(c3ccccc3O)=NO2)c(OC)cc1Cl (stereo unspecified) | -5.06% | –
32 | O=C(COC(=O)c1cccc(Cl)c1)NC1CCCCCCC1 | -11.6% | –
33 | Oc1ccc(CN2CCN(c3ncccn3)CC2)cc1 | -6.17% | –
34 | Cc1ccccc1NC(=O)CCNS(=O)(=O)c1ccc2[nH]c(=O)oc2c1 | 3.65% | –
35 | O=C(NC1CCCCC1)c1ccc2c(=O)n(CC3CCCO3)c(=O)[nH]c2c1 (stereo unspecified) | -28.7% | –
36 | O=C(NC1CCCC1)C(c1ccc(N2CCOCC2)cc1)N(C(=O)c1ccco1)c1ccccc1F (stereo unspecified) | – | 10.4 µM (active)
37 | Cc1ccc(NC(=O)CSc2nc(=O)n(CCN(C)C)c3c2CCCC3)c(C)c1 | 1.01% | –
38 | COc1cc([C@H](Cc2ccccc2)NC(C)=O)oc(=O)c1 | – | 9.28 µM (active)
39 | O=C(Nc1ccc(S(=O)(=O)N2CCCC2)cc1Cl)C1=COCCO1 | -19.6% | –
40 | CCc1ccc2nc(N(CCCN(C)C)C(=O)c3ccc4c(c3)OCCO4)sc2c1 | – | 3.29 µM (active)
41 | Cc1ccc(-c2noc(C3CCCN(C(=O)c4cccc(Cl)c4)C3)n2)o1 (stereo unspecified) | 100% | –
42 | COc1ccc(F)cc1S(=O)(=O)NCC(c1ccc2c(c1)OCO2)N1CCN(C)CC1 (stereo unspecified) | 0.254% | –
43 | Cc1ccc(N2CCN(c3ccc([N+](=O)[O-])cn3)CC2)c(C)c1 | -8.92% [at 0.00184 µM] | –
44 | COc1ccc(-c2cnc(SCCNC(=O)c3ccc4c(c3)OCO4)[nH]2)cc1 | -5.01% | –
45 | CC(C)(C)c1ccc(/C=C2\Oc3c(ccc(O)c3CN3CCN(CCO)CC3)C2=O)cc1 | – | 10.4 µM (active)
46 | COc1ccc(-c2ccc3nnc(SCC(=O)Nc4ccc(NC(C)=O)cc4)n3n2)cc1 | 18.1% | –
47 | COc1cc(CN2CCCC(C(=O)c3ccc(SC)cc3)C2)cc(Cl)c1O (stereo unspecified) | – | 11.7 µM (active)
48 | COc1cc(/C=N\NC(=O)CNC(=O)c2cccc([N+](=O)[O-])c2)ccc1O | 17.5% | –
49 | O=C(NCc1ccco1)C(c1ccncc1)N(C(=O)Cn1nnc2ccccc21)c1ccccc1 (stereo unspecified) | -14% | –
50 | COc1ccc(C(C)NC(=O)C23CC4CC(CC(C4)C2)C3)cc1 (stereo unspecified) | -3.72% | –
51 | O=C(Nc1cccc(C(F)(F)F)c1)c1cnccn1 | 33.4% | –
